Measured values taken from PubChem BioAssay (NCI).
The panel holds about 83,000 compounds, 20% with a hit somewhere; the sample as a whole holds those more often.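 Method: cells in 96-well plates; compound added at one concentration; 48 h incubation; percent growth measured; values under 10 scored active.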 Active and inactive are the calls of the source.

Experiments:
Assay in all cases: NCI-60 one-dose screen, 48 h (100 = growth as untreated, 0 = no growth, -100 = all killed)
Conditions in all cases: 10 µM unless noted
NCI-H23 lung = tested on: NCI-H23 lung
NCI-H226 lung = tested on: NCI-H226 lung
NCI-H322M lung = tested on: NCI-H322M lung
NCI-H460 lung = tested on: NCI-H460 lung
HOP-92 NSCLC = tested on: HOP-92 NSCLC
NCI-H522 lung = tested on: NCI-H522 lung
A549/ATCC NSCLC = tested on: A549/ATCC NSCLC
786-0 renal = tested on: 786-0 renal
COLO 205 colon = tested on: COLO 205 colon
DU-145 prostate = tested on: DU-145 prostate
K-562 leukemia = tested on: K-562 leukemia
MALME-3M melanoma = tested on: MALME-3M melanoma
MDA-MB-231 breast = tested on: MDA-MB-231 breast
RXF 393 renal = tested on: RXF 393 renal
SF-268 CNS = tested on: SF-268 CNS
SF-539 CNS = tested on: SF-539 CNS
UACC-257 melanoma = tested on: UACC-257 melanoma
M14 melanoma = tested on: M14 melanoma
SF-295 CNS = tested on: SF-295 CNS
HOP-62 NSCLC = tested on: HOP-62 NSCLC

Compound	growth (NCI-H23 lung)	growth (NCI-H226 lung)	growth (NCI-H322M lung)	growth (NCI-H460 lung)	growth (HOP-92 NSCLC)	growth (NCI-H522 lung)	growth (A549/ATCC NSCLC)	growth (786-0 renal)	growth (COLO 205 colon)	growth (DU-145 prostate)	growth (K-562 leukemia)	growth (MALME-3M melanoma)	growth (MDA-MB-231 breast)	growth (RXF 393 renal)	growth (SF-268 CNS)	growth (SF-539 CNS)	growth (UACC-257 melanoma)	growth (M14 melanoma)	growth (SF-295 CNS)	growth (HOP-62 NSCLC)
CC(C)(C)c1ccc(OP(=S)(N/N=C/c2ccccc2O)Oc2ccc(C(C)(C)C)cc2)cc1	58.1% (inactive)	58.6% (inactive)	76.3% (inactive)	87% (inactive)	70.6% (inactive)	12.1% (inactive)	56.7% (inactive)	68.6% (inactive)	79.7% (inactive)	92% (inactive)	59% (inactive)	86.8% (inactive)	63.5% (inactive)	87.3% (inactive)	69.8% (inactive)	66.8% (inactive)	59.8% (inactive)	77.7% (inactive)	–	–
CCN1CCN(C(=O)[C@]23CCC(C)(C)C[C@@H]2C2=CC[C@@H]4[C@@]5(C)C/C(=C/c6ccncc6)C(=O)C(C)(C)[C@@H]5CC[C@@]4(C)[C@]2(C)CC3)CC1	-7.07% (active)	-42.8% (active)	27% (inactive)	-64.7% (active)	-11% (active)	-59% (active)	4.33% (active)	-73.6% (active)	-15.3% (active)	-16.9% (active)	-13.1% (active)	-87.9% (active)	-59.9% (active)	-93.3% (active)	14.8% (inactive)	-96.4% (active)	-2.01% (active)	-76% (active)	-55.9% (active)	–
COc1ccc2c(c1)c(-c1nc(-c3cn(C)c4ncccc34)cs1)cn2CCCN1CCCCC1	79.4% (inactive)	67.1% (inactive)	80.3% (inactive)	-40.4% (active)	48.7% (inactive)	87.7% (inactive)	25.2% (inactive)	-31.3% (active)	-65.8% (active)	42.9% (inactive)	-48.4% (active)	81.1% (inactive)	44.2% (inactive)	65% (inactive)	76.6% (inactive)	43.9% (inactive)	96% (inactive)	-85.2% (active)	91.6% (inactive)	–
Brc1cnc2[nH]cc(-c3nnc(-c4ccccc4)o3)c2c1	78.5% (inactive)	66.4% (inactive)	77.5% (inactive)	80.9% (inactive)	74.7% (inactive)	76.7% (inactive)	81.2% (inactive)	73.6% (inactive)	82.9% (inactive)	57.9% (inactive)	73.3% (inactive)	78.9% (inactive)	63% (inactive)	26.8% (inactive)	81.2% (inactive)	89.6% (inactive)	112% (inactive)	76.6% (inactive)	85.8% (inactive)	–
CCCCC[C@H]1CC=C2C(=O)C(Cl)=C[C@@H]2CC=CCCCC(=O)O[C@@H](CCCCC)CC=C2C(=O)C(Cl)=C[C@@H]2CC=CCCCC(=O)O[C@@H](CCCCC)CC=C2C(=O)C(Cl)=C[C@@H]2CC=CCCCC(=O)O1	58.4% [8 µM] (inactive)	115% [8 µM] (inactive)	96.2% [8 µM] (inactive)	91% [8 µM] (inactive)	130% [8 µM] (inactive)	25.1% [8 µM] (inactive)	90.6% [8 µM] (inactive)	103% [8 µM] (inactive)	70.8% [8 µM] (inactive)	59.9% [8 µM] (inactive)	27.7% [8 µM] (inactive)	105% [8 µM] (inactive)	53.1% [8 µM] (inactive)	79.2% [8 µM] (inactive)	73.1% [8 µM] (inactive)	88% [8 µM] (inactive)	76.3% [8 µM] (inactive)	48.2% [8 µM] (inactive)	106% [8 µM] (inactive)	–
COc1ccc(-c2nc3ncccn3c2-c2nc3ccc(Br)cc3[nH]2)cc1	98.4% (inactive)	93.5% (inactive)	94.3% (inactive)	90.1% (inactive)	77.1% (inactive)	69.7% (inactive)	84.9% (inactive)	98.1% (inactive)	–	94.1% (inactive)	63.5% (inactive)	81.3% (inactive)	72.9% (inactive)	74.1% (inactive)	99.6% (inactive)	82.8% (inactive)	92.6% (inactive)	90.5% (inactive)	–	–
Oc1ccc(Nc2ccccc2)cc1	86% (inactive)	92.6% (inactive)	77.7% (inactive)	92.5% (inactive)	119% (inactive)	92.2% (inactive)	111% (inactive)	97.8% (inactive)	109% (inactive)	94.6% (inactive)	79.6% (inactive)	70.7% (inactive)	52.6% (inactive)	–	88.2% (inactive)	64.5% (inactive)	110% (inactive)	104% (inactive)	82% (inactive)	–
COc1ccc(-c2cc(/C=C/C(=O)c3ccc(OC)c(OC)c3)[nH]n2)cc1	32.7% (inactive)	50.9% (inactive)	26.1% (inactive)	-71.1% (active)	66.6% (inactive)	1.47% (active)	29.2% (inactive)	13% (inactive)	24.5% (inactive)	0.792% (active)	-29.8% (active)	63.1% (inactive)	28.8% (inactive)	8.62% (active)	7.76% (active)	-50.7% (active)	73.9% (inactive)	41.8% (inactive)	–	–
CC1c2ccccc2N(S(=O)(=O)c2ccccc2)C1C (centres undefined)	89.4% (inactive)	88.4% (inactive)	102% (inactive)	115% (inactive)	86.8% (inactive)	76.9% (inactive)	92% (inactive)	102% (inactive)	97.6% (inactive)	102% (inactive)	34.1% (inactive)	–	91.2% (inactive)	88% (inactive)	102% (inactive)	104% (inactive)	93.6% (inactive)	77.6% (inactive)	94.9% (inactive)	–
COc1cc(NC(C)CN(CC(C)C)C(C)C)c2ncccc2c1 (centres undefined)	83.7% (inactive)	89.7% (inactive)	–	106% (inactive)	74.4% (inactive)	101% (inactive)	105% (inactive)	111% (inactive)	96.9% (inactive)	106% (inactive)	98.1% (inactive)	104% (inactive)	81.1% (inactive)	113% (inactive)	94.7% (inactive)	103% (inactive)	99.5% (inactive)	–	110% (inactive)	109% (inactive)
O=C1c2cc3c(cc2-c2c1c1ccc(Cl)cc1c(=O)n2C[C@H](O)[C@@H](O)[C@H](O)CO)OCO3	-18% (active)	-49.6% (active)	12.6% (inactive)	0.505% (active)	12.4% (inactive)	-59.5% (active)	-75.8% (active)	4.87% (active)	-16.6% (active)	3.84% (active)	12% (inactive)	-28.2% (active)	6.7% (active)	-47% (active)	7% (active)	-39.8% (active)	-49.4% (active)	4.34% (active)	-5.74% (active)	–
COc1cc(/C=C/c2cc(/C=C/c3ccc(O)c(OC)c3)n(-c3ccccc3)c(=O)n2)ccc1O	78.4% (inactive)	80.2% (inactive)	86.8% (inactive)	91% (inactive)	78.8% (inactive)	68.2% (inactive)	90.6% (inactive)	85.1% (inactive)	71.3% (inactive)	86.7% (inactive)	53.9% (inactive)	90.4% (inactive)	61.4% (inactive)	68.3% (inactive)	72.3% (inactive)	79.5% (inactive)	88.9% (inactive)	85.7% (inactive)	88% (inactive)	–
O=C1NC(=Nc2ccc(S(=O)(=O)Nc3nccs3)cc2)S/C1=C\c1coc2ccccc2c1=O	100% (inactive)	97.8% (inactive)	101% (inactive)	101% (inactive)	95.3% (inactive)	103% (inactive)	99.7% (inactive)	111% (inactive)	113% (inactive)	121% (inactive)	93.8% (inactive)	109% (inactive)	105% (inactive)	105% (inactive)	123% (inactive)	96.2% (inactive)	105% (inactive)	105% (inactive)	–	–
Cc1ccc2oc(=O)cc(-c3sc(N4CCCCC4)nc3-c3ccccc3)c2c1	90.9% (inactive)	90.4% (inactive)	81.8% (inactive)	91.1% (inactive)	92.1% (inactive)	89% (inactive)	99.6% (inactive)	99.8% (inactive)	97.3% (inactive)	98.5% (inactive)	97.8% (inactive)	86% (inactive)	88.1% (inactive)	101% (inactive)	87.9% (inactive)	94.7% (inactive)	105% (inactive)	97.3% (inactive)	102% (inactive)	–
Cn1cc(-c2nc(-c3cn(C)c4ncccc34)cs2)c2ccccc21	43.6% (inactive)	66.9% (inactive)	58.5% (inactive)	16.7% (inactive)	75.3% (inactive)	-1.88% (active)	38.8% (inactive)	39.3% (inactive)	32.8% (inactive)	58.9% (inactive)	12.6% (inactive)	–	48.6% (inactive)	35.5% (inactive)	45.4% (inactive)	27.6% (inactive)	60.6% (inactive)	8.62% (active)	20.7% (inactive)	–
CC(=O)Oc1ccccc1C(=O)/C=C/c1cccc([N+](=O)[O-])c1	87.9% (inactive)	94.2% (inactive)	99.2% (inactive)	82.5% (inactive)	69.8% (inactive)	55.9% (inactive)	95.6% (inactive)	81.6% (inactive)	86.7% (inactive)	75% (inactive)	28.1% (inactive)	–	85.2% (inactive)	60.4% (inactive)	62.6% (inactive)	80.8% (inactive)	103% (inactive)	96.4% (inactive)	68.7% (inactive)	–
